According to PubChem BioAssay (NCATS):
Inconclusive results are not listed. Active and inactive are the calls of the source. Calls follow the shape of the dose curve; as a rule, active = well fitted cell-killing curve with a large enough effect; inconclusive = small, poorly fitted or top-dose-only effect, or effect the other way; inactive = flat fitted curve, though single readings scatter.

Assays:
Test in all cases: Primary qHTS to identify gynecologic anti-cancer compounds using libraries of approved drugs and bioactive compounds (AID 1345084); also: nearly all actives have a fitted effect of over 55% in size
[1] = test system: C33A; details: Gynecologic cancer cell panel viability, ATPlite luminescence, 48 h; series mostly up to 57.5 µM
Procedure, shortened: (§1)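 Cells, 1,000 per well, were allowed to settle for 16 h at 37 C before compound addition. Five concentrations were tested for 48 h, and viability was read by ATPlite luminescence after 15 min at room temperature.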

[2] = test system: CAOV3; details: Gynecologic cancer cell panel viability, ATPlite luminescence, 48 h; series mostly up to 57.5 µM
Procedure, shortened: as §1

[3] = test system: CASKI; details: Gynecologic cancer cell panel viability, ATPlite luminescence, 48 h; series mostly up to 57.5 µM
Procedure, shortened: as §1

[4] = test system: Es-2; details: Gynecologic cancer cell panel viability, ATPlite luminescence, 48 h; series mostly up to 57.5 µM
Procedure, shortened: as §1

[5] = test system: HeLa; details: Gynecologic cancer cell panel viability, ATPlite luminescence, 48 h; series mostly up to 57.5 µM
Procedure, shortened: as §1

[6] = test system: Hek293T; details: Gynecologic cancer cell panel viability, ATPlite luminescence, 48 h, control line for the selectivity index; series mostly up to 57.5 µM
Procedure, shortened: as §1

[7] = test system: JEG-3; details: Gynecologic cancer cell panel viability, ATPlite luminescence, 48 h; series mostly up to 57.5 µM
Procedure, shortened: as §1

Measured: Potency

CC(C)c1ccc(NC(=O)Cn2cnc3c2c(=O)n(C)c(=O)n3C)cc1
inactive: all assays above

CC1(C)CCCC2(C)C1C(OC(=O)/C=C/C=C/C=O)C=C1COC(=O)C12O (stereo unspecified)
inactive: all assays above

CCC(C)c1ccc(NC(=O)Cn2cnc3c2c(=O)n(C)c(=O)n3C)cc1 (stereo unspecified)
inactive: all assays above

C=C1C(=O)O[C@@H]2C[C@]3(C)[C@@H](CCC(C)O)[C@@H]3C[C@H]12 (stereo partly specified)
inactive: all assays above

C[C@@H](c1ccc2nccn2c1)n1nnc2ncc(-c3cnn(C)c3)nc21
inactive: all assays above

C[C@@H](NC(=O)C(=O)c1c[nH]c2ccc([N+](=O)[O-])cc12)c1ccccc1
inactive: all assays above

COc1cc(-c2cn(C3CCc4c(F)cccc4N(CC(F)(F)F)C3=O)nn2)ccc1-n1cnc(C)c1 (stereo unspecified)
inactive: all assays above

CC(=O)OC1C(O)CC2(C)C(CCC3(C)C2CC=C2C4C5(CCC(CO[C@@H]6O[C@H](CO)[C@@H](O)[C@H](O)[C@H]6O)(OC5=O)C4(C)O)C(O)CC23C)C1(C)C (stereo partly specified)
inactive: all assays above

O=C(O)c1ccc(N2C(=O)/C(=C/c3ccc(-c4ccc([N+](=O)[O-])cc4)o3)C=C2c2ccccc2)cc1
inactive: all assays above

CC1=C(C(=O)OC2CCCCC2)C(c2ccc([N+](=O)[O-])cc2)C2=C(CC(C)(C)CC2=O)N1 (stereo unspecified)
inactive: all assays above

CNc1cc2[nH]c(=O)n(-c3ccc(NC(=O)NS(=O)(=O)c4ccc(Cl)s4)cc3)c(=O)c2cc1F
inactive: all assays above

O=C(NCc1ccc(OC(F)(F)F)cc1)C1c2c(F)cccc2C(=O)N1CCc1ccccn1 (stereo unspecified)
inactive: all assays above

CC[C@H]1OC(=O)[C@H](C)[C@@H](O[C@H]2C[C@@](C)(OC)[C@@H](O)[C@H](C)O2)[C@H](C)[C@@H](O[C@H]2O[C@H](C)C[C@H](N(C)C)[C@H]2O)[C@](C)(O)C[C@@H](C)C(=O)[C@H](C)[C@@H](O)[C@]1(C)O
inactive: all assays above

O=C(Nc1cc(C(F)(F)F)cc(C(F)(F)F)c1)c1cnc(Cl)nc1C(F)(F)F
inactive: all assays above

CC(C)(CO)c1cc2cc(NC(=O)C3(c4ccc5c(c4)OC(F)(F)O5)CC3)c(F)cc2n1CC(O)CO (stereo unspecified)
inactive: all assays above

Cc1cnc(-c2ccccc2C(C)C)nc1NCc1ccc(-n2ccnn2)cc1
inactive: all assays above

NC(N)=NC(=O)c1cnn(-c2cccc3ncccc23)c1C1CC1
inactive: all assays above

C=C1C(=O)OC2C3=C(C)C(=O)CC3C(C)CC(O)C12 (stereo unspecified)
inactive: all assays above

Cc1cccc(C#Cc2cc(F)cc(C#N)c2)n1
inactive: all assays above

CCc1ccccc1OC[C@@H](O)CN[C@H]1CCCc2ccccc21
inactive: all assays above

CC(C)(Cc1ccccc1)NCC(O)c1ccc(O)c(NS(C)(=O)=O)c1 (stereo unspecified)
inactive: all assays above

COc1c2c(nc3occc13)C(CC=C(C)C)(OC)C(O)CC2 (stereo unspecified)
inactive: all assays above

O=C(Nc1cnc(Cl)nc1)c1ccc(F)c(F)c1
inactive: all assays above
